In PubChem BioAssay AID743279 (National Center for Advancing Translational Sciences (NCATS), 2014):
Among all 360,000 compounds or so, about 17,000 (4.7%) were called active. Another 5% or so got no clear call; they are omitted. No stated cut-off is given here; in the data, active means activity change below about -50%; inconclusive means mostly about -30% to -49%; inactive means weaker than that. The sample as a whole holds a higher share of actives than the screen did.

Test: qHTS for Inhibitors of Inflammasome Signaling: IL-1-beta AlphaLISA Primary Screen
Conditions: THP-1 LPS/ATP IL-1B secretion, 16 h; at 57.5 µM, active compounds read low
Summary of the method: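 THP-1 cells pretreated 1 hr with compounds (up to 57.5 uM final), then stimulated with LPS (250 ng/mL final) plus ATP (1.25 mM final); secreted IL-1B measured by AlphaLISA after 16 hr, decreased signal indicating inhibition.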
On the % scale 0 is the no-effect control and ±100 the full control effect.

Structure (SMILES) | activity change
COc1ccc(-c2cc3nc(NCCOc4ccccc4)ccn3n2)cc1 | -17.4% (inactive)
COc1ccc2c(c1)CCCO[C@]21O[C@H](CCO)C[C@H](O)[C@H]1O | 24.3% (inactive)
O=C(Nc1cc(Br)ccc1F)c1nc[nH]c1C(=O)NCc1ccccc1 | -4.71% (inactive)
O=C(Nc1ccccc1)N1CCN(C2c3ccccc3-c3ccccc32)CC1 | -15.2% (inactive)
Cc1cccc(-n2ncc(C#N)c2-n2cccc2)c1 | 28.7% (inactive)
COc1ccc(OC)c(NC(=O)c2cc(-c3cc(F)ccc3OCC3CCCO3)n[nH]2)c1 (stereo unspecified) | 0% (inactive)
CN1CCC(N(C)C(=O)c2ccc(Cl)c(S(=O)(=O)Nc3ccc(Cl)cc3)c2)CC1 | -20% (inactive)
COc1cccc(-c2cc3nc4c(c(N5CCC6(CC5)OCCO6)n3n2)CCCC4)c1 | -96.1% (active)
COc1ccc(NC(=O)C(C)N2c3cccc4cccc(c34)S2(=O)=O)c(OC)c1 (stereo unspecified) | 27.8% (inactive)
CN1CCN(C(=O)c2ccccc2NC(=O)COc2ccccc2Cl)CC1 | 7.63% (inactive)
CNc1ccc(SC#N)cc1 | -70.1% (active)
CCOc1ccc(NC(=O)c2ccccc2NS(C)(=O)=O)cc1 | -7.57% (inactive)
CCOC(=O)C(=CNc1cccc(C)n1)C(=O)OCC | 16.2% (inactive)
CC(=O)Nc1cccc(-c2cc3nc(NCc4cccnc4)n(C)c(=O)c3s2)c1 | -0.936% (inactive)
O=C1NC[C@H](CCCCN2CCN(CCc3ccccc3)C(=O)C2=O)N(CC2CCCCC2)C1=O | -14.3% (inactive)
CC(C)(CNCC(O)c1ccccc1)N1CCOCC1 (stereo unspecified) | -7.93% (inactive)
CCCCc1ccc(NC(=O)NCc2cccnc2)cc1 | -8.19% (inactive)
COCc1ccc(C(=O)N2CCc3c([nH]c4ccccc34)C2c2ccccn2)s1 (stereo unspecified) | -55.4% (active)
Cc1ccc(Cn2cc(C(=O)NN)c(=O)c3ccc(F)cc32)cc1 | -11.4% (inactive)
CCCn1c(=N)n(CC(=O)c2ccc(Cl)c(Cl)c2)c2ccccc21 | -91.6% (active)
Fc1ccccc1/C=N/Nc1cc(N2CCCCC2)ncn1 | -12% (inactive)

Structure (SMILES) | activity change
COc1ccc(Cn2c(=S)[nH]c3cc(C(=O)N4CCCCC4)ccc3c2=O)cc1 | 11.3% (inactive)
O=C(CSCc1ccc(Br)cc1)Nc1ccc(S(=O)(=O)N2CCCCCC2)cc1 | 23.8% (inactive)
CCCCCCCCN1C(=O)[C@H](CC(=O)NCC23CC4CC(CC(C4)C2)C3)C[C@@]2(C(=O)OC)CCCCC=C12 | -29.6% (inactive)
O=[N+]([O-])c1cc(S(=O)(=O)NCCc2ccccn2)ccc1Cl | -65.1% (active)
Cc1ccc(O)c(-c2cc(C(=O)NCc3ccccc3)[nH]n2)c1 | -0.0227% (inactive)
Cc1ccc(S(=O)(=O)NCC(=O)N(CC(=O)NC(C)(C)C)Cc2cccs2)cc1 | 14.4% (inactive)
Cc1cccc(C(=O)Nc2ccc(CC(=O)O)cc2)c1 | 0% (inactive)
O=[N+]([O-])c1ccc(COc2ccccc2CN2CCOCC2)cc1 | -17.6% (inactive)
Cc1ccc(N(C(=O)c2snc(C(N)=O)c2N)C(C(=O)NCC2CCCO2)c2c[nH]c3ccccc23)cc1 (stereo unspecified) | -66.2% (active)
CC(C)c1ccccc1OCC(O)CN(CC(O)COc1cccc2ccccc12)C(C)C (stereo unspecified) | -104% (active)
Cc1ccc(S(=O)(=O)N(CC(=O)Nc2cccnc2)c2ccc(Br)cc2)cc1 | -14.5% (inactive)
COc1ccc(/C=C2\SC(=S)N(CCC(=O)N3CCOCC3)C2=O)cc1OC | -10.5% (inactive)
O=C(Nc1nnc(S(=O)(=O)N2CCCCCC2)s1)c1cccc(Br)c1 | -9.2% (inactive)
O=C(c1ccncc1)N1CCN(c2ccc3ccccc3n2)CC1 | 5.08% (inactive)
COc1cc(NS(=O)(=O)c2ccc3ccccc3c2)c2ncccc2c1 | 20.6% (inactive)
COc1nnc(-c2ccc(C)c(S(=O)(=O)N(C)C)c2)c2ccccc12 | -11.4% (inactive)
Cc1[nH]c2ccccc2c1C(=O)CSCC(=O)O | 10.6% (inactive)
CCn1cc(CN2CCC(C(=O)Nc3cccc(-c4cccc(Cl)c4)c3)CC2)c(C)n1 | -53.4% (active)
COc1ccc(OC)c(/C=C/C(=O)OCC(=O)Nc2ccc3c(c2)OCCO3)c1 | 37.8% (inactive)
COc1ccccc1-c1cc(NC(C)=O)c2ncc(-c3ccc(F)cc3)n2c1 | -21.1% (inactive)
CSc1ccc(CN2CCC2(C)C(=O)NCc2ccccc2Br)cc1 (stereo unspecified) | 35.5% (inactive)

Structure (SMILES) | activity change
Cc1ccc(Cc2c(-c3ccc(C)cc3)nc3c4ccccc4ccn23)cc1 | 27.7% (inactive)
COC(=O)[C@H]1C[C@H](OC(=O)NCc2ccccc2)[C@@]2(O)CN(S(=O)(=O)c3ccc(C)cc3)CC2[C@H]1C(=O)OC (stereo partly specified) | -4.9% (inactive)
CCOC(=O)C1CCCN(C(=O)c2ccc(C)c(F)c2)CC1 (stereo unspecified) | 13% (inactive)
O=C(CCNC(=O)c1ccccc1Cl)NCc1ccco1 | 2.08% (inactive)
N#C/C(=C(/O)COC(=O)COc1ccc(Cl)cc1)c1nc2ccccc2[nH]1 | -99.4% (active)
c1ccc(C[C@H]2CNCCN2CCC23CC4CC(CC(C4)C2)C3)cc1 | -74.5% (active)
Cc1ccc(C)c(S(=O)(=O)Nc2cc(C)on2)c1 | -7.66% (inactive)
COC(C/C=C/C(=O)[C@@H](C)OCc1ccccc1)OC | -95.4% (active)
CC(=O)C12CC(C)=C(C)CC1CC1C3CCC4=CC(=O)CCC4(C)C3CCC12C (stereo unspecified) | -14.2% (inactive)
C=CCn1c(=N)n(CC(O)COc2ccc(OC)cc2)c2ccccc21 (stereo unspecified) | -22.5% (inactive)
CCN(CCCNC(=O)CCn1c(=O)[nH]c2ccsc2c1=O)c1ccccc1 | -7.98% (inactive)
COc1ccccc1C(=O)COC(=O)CNS(=O)(=O)c1ccc(NC(C)=O)cc1 | 9.71% (inactive)
O=C(Nc1ccc(S(=O)(=O)Nc2nccs2)cc1)c1cccc(S(=O)(=O)N2CCOCC2)c1 | 0% (inactive)
O=C(CSc1nnc(N2CCOCC2)n1-c1cccc(F)c1)N1CCN(c2ccccn2)CC1 | 2.69% (inactive)
COc1cccc(-n2cc(C(=O)O)c3ccccc3c2=O)c1 | -59.6% (active)
S=C(NCC1COc2ccccc2O1)Nc1ccc(Br)cc1 (stereo unspecified) | 0% (inactive)
O=C(c1cc(C2CCCCN2S(=O)(=O)c2ccccc2)on1)N1CCOCC1 (stereo unspecified) | 0% (inactive)
Cc1cccc(S(=O)(=O)N(C)C[C@H]2OCc3cnnn3CCCC(=O)N([C@@H](C)CO)C[C@H]2C)c1 | 16.6% (inactive)
CCOc1ccccc1-c1cc(C(=O)N2CCOCC2)c2ccccc2n1 | -12% (inactive)
